In PMC4336329 (PLoS ONE, 2015):
About 14,000 (4.5%) of roughly 310,000 compounds showed an effect of 50% or more. Effects have a minus sign here. Only a selection was taken, and strong results are over-represented in it overall.

biological target: human ether-à-go-go-related gene (hERG) potassium channel (human, UniProt Q12809); experiment: primary screen, population patch clamp on CHO cells stably expressing hERG; higher = less effect of the substance
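Also: peak tail current of the secondary pulse compared with the same well before compound.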

human ether-à-go-go-related gene (hERG) potassium channel, sequence (Q12809 whole entry, looked up): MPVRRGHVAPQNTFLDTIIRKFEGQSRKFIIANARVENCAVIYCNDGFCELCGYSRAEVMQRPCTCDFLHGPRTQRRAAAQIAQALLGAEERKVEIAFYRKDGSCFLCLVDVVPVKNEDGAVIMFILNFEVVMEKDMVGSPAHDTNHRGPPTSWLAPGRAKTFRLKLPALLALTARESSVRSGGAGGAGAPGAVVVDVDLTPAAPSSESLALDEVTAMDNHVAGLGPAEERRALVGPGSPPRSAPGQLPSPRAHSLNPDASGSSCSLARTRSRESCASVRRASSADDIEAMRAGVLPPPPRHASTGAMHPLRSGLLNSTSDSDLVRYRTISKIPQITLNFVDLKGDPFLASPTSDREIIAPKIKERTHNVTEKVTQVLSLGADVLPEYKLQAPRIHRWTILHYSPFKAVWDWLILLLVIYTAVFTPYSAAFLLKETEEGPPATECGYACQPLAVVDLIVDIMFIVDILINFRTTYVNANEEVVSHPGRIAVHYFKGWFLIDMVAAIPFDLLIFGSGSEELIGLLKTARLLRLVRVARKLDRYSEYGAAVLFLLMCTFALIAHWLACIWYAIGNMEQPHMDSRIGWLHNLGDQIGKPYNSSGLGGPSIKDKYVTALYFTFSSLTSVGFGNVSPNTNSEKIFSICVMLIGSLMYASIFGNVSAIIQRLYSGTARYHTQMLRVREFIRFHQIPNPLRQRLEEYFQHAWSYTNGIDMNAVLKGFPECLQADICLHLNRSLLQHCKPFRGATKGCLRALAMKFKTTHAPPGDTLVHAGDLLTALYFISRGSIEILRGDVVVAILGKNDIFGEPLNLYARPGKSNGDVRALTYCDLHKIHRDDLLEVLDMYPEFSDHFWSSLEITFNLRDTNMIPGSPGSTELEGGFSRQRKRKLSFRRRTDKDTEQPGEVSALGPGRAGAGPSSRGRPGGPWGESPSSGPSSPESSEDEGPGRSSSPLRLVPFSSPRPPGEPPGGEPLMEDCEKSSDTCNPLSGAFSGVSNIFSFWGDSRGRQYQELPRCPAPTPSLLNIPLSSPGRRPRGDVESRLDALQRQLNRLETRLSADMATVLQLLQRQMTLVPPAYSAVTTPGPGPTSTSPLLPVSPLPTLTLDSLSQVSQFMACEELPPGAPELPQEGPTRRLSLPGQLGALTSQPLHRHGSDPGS

Structure (SMILES)	hERG current change (%, negative = inhibition) at 10uM
O=C(COC(=O)C1CCN(S(=O)(=O)c2cc([N+](=O)[O-])ccc2Cl)CC1)Nc1ncc(Cl)cc1Cl	-57.6%
CSc1ccc(S(=O)(=O)N(CC(=O)NCc2ccccn2)c2ccc(C)cc2)cc1	-59.3%
Cl.O=C(CN1C2=NCCCN2c2ccccc21)c1ccc(Cl)cc1Cl	-79.6%
COc1cc(-c2nc3ccccn3c2/N=C/c2cccc(F)c2)ccc1O	4.38%
CSc1nc(NCC(C)C)c2c3c(sc2n1)CN(C)CC3	-44.2%
O=C1c2ccccc2S(=O)(=O)c2cc(C(=O)N3CCC(O)CC3)ccc21	6.7%
Cc1ccc(OCCNCC(O)COc2ccccc2)cc1.O=C(O)C(=O)O (stereo not shown)	-44.2%
CCOC(=O)C1(c2ccccc2)CCN(CCC(C#N)(c2ccccc2)c2ccccc2)CC1.Cl	-25%
CCOC(=O)c1ccc(Nc2c(OCC)c(=O)c2=O)cc1	-15.4%
CN(C)S(=O)(=O)c1ccc(NC(=O)COC(=O)CC2CC3CCC2C3)cc1 (stereo not shown)	-9.56%
Cc1ccc(NC(=O)CSCC(=O)NCc2ccco2)cc1	-0.0131%
Fc1cccc(CN2CCC(Cc3ccccc3)CC2)c1	5.12%
CCCNc1nc2c(c(=O)n(C)c(=O)n2C)n1Cc1ccc(F)cc1	-12.8%
CSCCC(NC(=O)COc1ccccc1)C(=O)OCc1ccc([N+](=O)[O-])cc1 (stereo not shown)	-70.8%
CC1(C)CC(N2CCCC2)=CC(=[N+]2CCCCC2)C1.[I-]	3.58%
Nc1c2c(nc3ccccc13)CCC2.O=C(O)/C=C/C(=O)O	-18.2%
COc1ccc(OC)c(NC(=O)C2CC(=O)N(c3ccccc3)C2)c1 (stereo not shown)	5.86%
O=C(CSc1nnc(-c2ccccc2)n1-c1ccc(Cl)cc1)N/N=C/c1ccco1	-55%
Clc1cc(Br)ccc1OCCOCCN1CCOCC1	-36.7%
CN1CCCN(C(=O)c2cc(-c3ccc(Cl)c(Cl)c3Cl)nc3ccccc23)CC1.Cl	-69%
CN(C)c1cc[n+](CC(O)C[n+]2ccc(N(C)C)cc2)cc1.[O-][Cl+3]([O-])([O-])[O-]	15.9%
Cc1cc(F)ccc1S(=O)(=O)Nc1ccccc1C(=O)Nc1ccccc1-c1nc2ccccc2[nH]1	4.92%

Structure (SMILES)	hERG current change (%, negative = inhibition) at 10uM
COc1cc(/C=N/Nc2ccc(Cl)c(C(=O)O)c2)ccc1OCC(=O)N1C(C)CCCC1C (stereo not shown)	16.5%
O=C(Nc1ccc(Cl)cc1)N(C1=NCCC1)c1ccc(OC(F)F)cc1	-8.02%
CCOC(=O)C1(CCCc2ccccc2)CCN(C(=O)CCc2cnccn2)CC1	-66.4%
O=c1[nH]c2ccccc2c(O)c1-[n+]1ccccc1.[Cl-]	22.5%
COc1ccc(/C=C(/NC(=O)c2ccco2)C(=O)NCCc2ccccc2)cc1	-52.6%
COCCCNC(=O)c1cc2c(-c3ccc(Cl)cc3)nn(C)c2s1	-3.72%
O=C(NCC1CCCO1)c1ccc(Oc2ccc([N+](=O)[O-])cc2)cc1 (stereo not shown)	-60.8%
CCN1CCN(c2ccc(S(=O)(=O)N3CCCCC3)cc2NC(=O)COc2ccc(F)cc2Cl)CC1	-65.1%
OC(COc1cccc2ccccc12)CN1CCN(c2ccccc2)CC1 (stereo not shown)	-33.2%
COc1ccc(NC(=O)c2cn3c(nc4ccccc43)c(C#N)c2C)cc1	3.29%
Cc1ccc(-c2ccc(/C=N/c3ncn[nH]3)o2)cc1Cl	11.6%
c1nc(NCC2(N3CCOCC3)CCCCC2)c2ccsc2n1	-73.3%
COc1cccc(CN2CCN(C(=O)c3cccc4ccccc34)CC2)c1.O=C(O)C(=O)O	-12%
N/C(Cc1ccc([N+](=O)[O-])cc1)=N\OC(=O)Cc1ccc(Cl)cc1	-4.39%
CCOC(=O)C1CCN(C(=O)/C=C/c2ccccc2)CC1	-16.8%
CCOC(=O)Cc1csc(NC(=O)c2sc3nc4cc(C)ccc4cc3c2N)n1	-6.55%
CCCC(=O)n1nc(-c2cccnc2)nc1N	-27.1%
O=C(CSc1nnc(CNc2ccc(F)cc2)o1)N1c2ccccc2Sc2ccccc21	11%
O=C(Nc1ccc(Br)cc1)c1cnccn1	-2.9%
O=C(Nc1ccc(N2CCOCC2)cc1N1CCOCC1)c1ccc([N+](=O)[O-])cc1	2.51%
O=C(COC(=O)CNC(=O)c1ccccc1F)NCC(F)(F)F	9.36%
C[n+]1ccccc1/C=C/c1cc(Br)ccc1O.[I-]	14.7%

Structure (SMILES)	hERG current change (%, negative = inhibition) at 10uM
Cc1cc(C)n2nc(C(=O)OCC(=O)Nc3ccc4c(c3)OCO4)nc2n1	-1.59%
Cc1cccc(N(C(=O)c2nsc(Cl)c2Cl)C(C(=O)NC2CCCC2)c2ccc(O)cc2)c1 (stereo not shown)	-2.24%
O=C(CSc1ccccc1)Nc1nnc(C2CC2)s1	16.9%
O=C(CSc1nnc2ccc(-c3cccnc3)nn12)Nc1ccccc1	-50.6%
COc1ccc2nc(NC(=S)NC(=O)c3ccco3)sc2c1	25.2%
Cc1ccc(/C=N/NC(=O)Cn2cnc3ccccc32)cc1	14.4%
COc1ccc(NCc2ccsc2)cc1	2.52%
O=C(Cc1c(F)cccc1Cl)NC1CCN(Cc2ccccc2)CC1	-0.715%
COc1ccc(SCCN2CCN(CC(C)C)CCC2=O)cc1	-42.9%
COc1cccc(NC(=O)N(CCCN2CCOCC2)C(C)c2cc3cccc(OC)c3o2)c1 (stereo not shown)	-29.4%
Cc1ccc(S(=O)(=O)Cc2ccc(C(=O)N3CCN(c4cccc(C)c4C)CC3)o2)cc1	-7.95%
CCOC(=O)C1CN(S(=O)(=O)c2ccc(OC)cc2)c2cc(S(=O)(=O)CC)ccc2O1 (stereo not shown)	-52%
CC1(C)CC(C(=O)NCCC(c2ccccc2)c2ccco2)CCO1 (stereo not shown)	-9.31%
O=C(COC(=O)c1cc([N+](=O)[O-])ccc1NCCO)c1ccccc1	-15.9%
COCCn1c(SCC(=O)Nc2cccc(OC)c2)nc2c(oc3ccccc32)c1=O	-42.2%
S=c1[nH]c2ccc(Cl)cc2s1	21.1%
CCn1c(C(=O)N2CCC(C(=O)NCc3ccc(OC)cc3)CC2)cc2sccc21	-41.9%
N#Cc1cn(-c2ccccc2)nc1-c1ccccc1	0.313%
COC(=O)[C@@H]1C[C@@H]2CC[C@@H](O)C[C@@H]2N1Cc1ccc(N2CCN(C)CC2)cc1	9.87%
O=C(NCCN1CCN(c2ccccc2)CC1)Nc1cccc(Cl)c1	-55.7%
CCSc1nnc(Cn2c(=O)sc3ccccc32)n1-c1ccccc1C	-2.71%
Cc1nc(SCC(=O)NC2CCCC2)[nH]c(=O)c1Cc1ccccc1	7.93%

Structure (SMILES)	hERG current change (%, negative = inhibition) at 10uM
CCN(CC)S(=O)(=O)c1ccc(NC2c3ccccc3C(=O)N2CCN2CCOCC2)cc1 (stereo not shown)	-37%
C=CCNC(=O)/C(=C/c1ccc(Br)cc1)NC(=O)c1ccccc1OC	-45.9%
Fc1ccc2nc(C3CCN(Cc4nc(CC5CC5)no4)CC3)[nH]c2c1	-51.9%
Cc1ccc(C(=O)NCC(=O)O)s1	23.8%
C=CCOC(=O)C1=C(C)NC(SCC(=O)Nc2ccccc2)=C(C#N)C1c1ccco1 (stereo not shown)	-15.1%
Cc1ccc(S(=O)(=O)Cn2nnnc2C(CC(C)C)N2CCC(C(N)=O)CC2)cc1 (stereo not shown)	-12.2%
CCOc1ccc(NC(=O)c2ccc(CN3CCc4ccccc4C3)cc2)cc1	0.805%
COc1ccccc1-n1cnc2cc(C(=O)NCC3CCCO3)ccc21 (stereo not shown)	-13.7%
Cc1ccc2nc(SCC(=O)NC3CCCC3)nc(=O)n2c1	-25.1%
CCN(CC)C(=O)C1CCCN(c2ccc([N+](=O)[O-])cc2[N+](=O)[O-])C1 (stereo not shown)	-38.3%
Cc1ccc(S(=O)(=O)Nc2cccc(-n3cnnn3)c2)cc1C(=O)O	3.97%
CCOC(=O)c1sc(-c2ccccc2)cc1NC(=O)CSc1nnnn1C	-1.13%
COc1ccc(-c2csc(NC(=O)CSCC(=O)Nc3cc(C)on3)n2)cc1OC	1.07%
Cc1ccc(S(=O)(=O)N2CCCCC2)cc1C(=O)N1CCN(CCO)CC1	3.41%
COc1ccccc1CNC(=O)[C@H](Cc1c[nH]c2ccccc12)NC(=O)[C@@H]1Cc2ccccc2CN1	-16.5%
N#C/C(=C\c1ccc([N+](=O)[O-])cc1)C(=O)NCCCn1ccnc1	-59.5%
Cc1ccc(NC(=O)C2CCN(C(=O)[C@@H]3Cc4ccccc4CN3)CC2)c(C)c1	-41.4%
CCc1ccc(-n2c(SCc3c(C)noc3C)nnc2-c2ccncc2)cc1	-36.6%
CCN1CCN(c2ccc(S(=O)(=O)N3CCCCC3)cc2NC(=O)Cc2c(Cl)cccc2Cl)CC1	-38.6%
COc1ccc(/C=C/C(=O)NC(=S)N2CCN(c3ccccn3)CC2)cc1	-6.85%
CSCC[C@H](NC(=O)c1nn(C)c(=O)c2ccccc12)c1nc2ccccc2[nH]1	-3.07%
COc1ccc(/C(C)=N/NC(=O)c2cc(C)[nH]n2)c(OC)c1	1.33%
